The values that follow come from the supplement of paper PMC8728848.

About 410 targets per protein were measured; listed, in parts, are those with the strongest signals and a random draw of the rest.

What all share (assay): glycan array binding signal (z-score within array); higher = stronger binding
Holding throughout (conditions): glycan notation: IUPAC condensed, linker removed

Test [1] concerns the target GlcNAc(a1-4)Gal(b1-4)GlcNAc(b1-3)Gal(b1-4)[Fuc(a1-3)]GlcNAc(b1-3)Gal(b1-4)[Fuc(a1-3)]GlcNAc. The method in brief: (§1)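 From the Consortium for Functional Glycomics database, 3228 arrays were curated, keeping only those whose protein sequence was available. Binding is given as a within-array Z-score averaged across arrays sharing a protein sequence and across linkers. Negative Z-scores can be read as non-binding.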

Test [2] concerns the target GlcNAc(b1-3)Gal(b1-4)GlcNAc(b1-2)[GlcNAc(b1-3)Gal(b1-4)GlcNAc(b1-6)]Man(a1-6)[GlcNAc(b1-3)Gal(b1-4)GlcNAc(b1-2)Man(a1-3)]Man(b1-4)GlcNAc(b1-4)GlcNAc. A digest of the protocol: as §1
Test [3] addresses GlcNAc(b1-3)Gal(b1-4)GlcNAc(b1-3)Gal(b1-4)GlcNAc(b1-3)Gal(b1-4)GlcNAc(b1-3)Gal(b1-4)GlcNAc(b1-2)[GlcNAc(b1-3)Gal(b1-4)GlcNAc(b1-3)Gal(b1-4)GlcNAc(b1-3)Gal(b1-4)GlcNAc(b1-3)Gal(b1-4)GlcNAc(b1-6)]Man(a1-6)[GlcNAc(b1-3)Gal(b1-4)GlcNAc(b1-3)Gal(b1-4)GlcNAc(b1-3)Gal(b1-4)GlcNAc(b1-3)Gal(b1-4)GlcNAc(b1-2)Man(a1-3)]Man(b1-4)GlcNAc(b1-4)[Fuc(a1-6)]GlcNAc. A digest of the protocol:
as §1

In test [4] the target is GlcNAc(b1-3)[GlcNAc(b1-6)]Gal(b1-4)GlcNAc. The method in brief:
as §1

The target of test [5] is GlcNAc(b1-3)[GlcNAc(b1-6)]GlcNAc. A digest of the protocol: as §1
Test [6] has as its target GlcNAc(b1-4)Gal(b1-4)GlcNAc. The method in brief: as §1
The target in test [7] is Man(a1-2)Man(a1-3)[Man(a1-2)Man(a1-6)]Man(a1-6)[Man(a1-2)Man(a1-2)Man(a1-3)]Man(b1-4)GlcNAc(b1-4)GlcNAc. The method in brief: as §1
The target in test [8] is Man(a1-2)Man(a1-3)[Man(a1-3)[Man(a1-6)]Man(a1-6)]Man(b1-4)GlcNAc(b1-4)GlcNAc. A digest of the protocol:
as §1

The target in test [9] is Man(a1-2)Man(a1-3)[Man(a1-6)]Man(a1-6)[Man(a1-2)Man(a1-3)]Man(b1-4)GlcNAc(b1-4)GlcNAc. A digest of the protocol:
as §1

Test [10] addresses Man(a1-3)[Man(a1-6)]Man(a1-6)[Man(a1-3)]Man(b1-4)GlcNAc(b1-4)GlcNAc. The method in brief:
as §1

Test [11] concerns the target Neu5Ac(a2-3)Gal(b1-4)GlcNAc(b1-3)Gal(b1-4)GlcNAc(b1-3)Gal(b1-4)GlcNAc(b1-2)Man(a1-3)[Neu5Ac(a2-3)Gal(b1-4)GlcNAc(b1-3)Gal(b1-4)GlcNAc(b1-3)Gal(b1-4)GlcNAc(b1-2)Man(a1-6)]GalNAc. A digest of the protocol:
as §1

In test [12] the target is Neu5Ac(a2-3)Gal(b1-4)GlcNAc(b1-6)[Neu5Ac(a2-3)Gal(b1-3)]GalNAc. A digest of the protocol:
as §1

For test [13], the target named is Neu5Ac(a2-3)Gal(b1-4)[Fuc(a1-3)]GlcNAc. The method in brief:
as §1

In test [14] the target is Neu5Ac(a2-3)Gal(b1-4)[Fuc(a1-3)]GlcNAc(b1-3)GalNAc. The method in brief:
as §1

Test [15] concerns the target Neu5Ac(a2-3)Gal6S(b1-4)[Fuc(a1-3)]GlcNAc. A digest of the protocol: as §1
Another test has as its target Neu5Ac(a2-6)Gal. A digest of the protocol: as §1
The target of test [16] is Neu5Ac(a2-6)Gal(b1-4)GlcNAc(b1-2)Man(a1-6)Man(b1-4)GlcNAc(b1-4)GlcNAc. The method in brief:
as §1

Test [17] addresses Neu5Ac(a2-6)Gal(b1-4)GlcNAc(b1-2)Man(a1-6)[Gal(b1-4)GlcNAc(b1-2)Man(a1-3)]Man(b1-4)GlcNAc(b1-4)GlcNAc. The method in brief:
as §1

Test [18] deals with Neu5Ac(a2-6)Gal(b1-4)GlcNAc(b1-2)Man(a1-6)[GlcNAc(b1-2)Man(a1-3)]Man(b1-4)GlcNAc(b1-4)GlcNAc. A digest of the protocol: as §1
For test [19], the target named is Neu5Ac(a2-6)Gal(b1-4)GlcNAc(b1-6)GalNAc. The method in brief: as §1
The target in test [20] is Neu5Ac(a2-6)Gal(b1-4)GlcNAc(b1-6)[Gal(b1-3)]GalNAc. A digest of the protocol:
as §1

The next test concerns the target Neu5Ac(a2-8)Neu5Ac. A digest of the protocol:
as §1

Test [21] concerns the target Neu5Gc(a2-3)Gal(b1-3)GlcNAc. The method in brief: as §1

B1: XL-35 (Xenopus laevis) (protein)
chain: MLVHILLLLVTGGLSQSCDPVVIVASKNMVKQLDCDKFRNCKEIKDSNEEAQDGIYTLTSPDGISYQTFCDMTTNGGGWTLVASVHENNMAGKCTIGDRWSSQQGNRADYPEGDGNWANYNTFGSAGGATSDDYKNPGYYDIEAYNLGVWHVPNKTPLSVWRNSSLQRYRTTDGILFKHGGNLFSLYRIYPVKYGIGSCSKDSGPTVPVVYDLGSANLTASFYSPGFRSQFTPGYIQFRPINTEKAALALCPGMKMESCNVEHVCIGGGGYFPEADPRQCGDFAAYDFNGYGTKKFNSAGIEITEAAVLLFYL
For the molecule B1, the “glycan array binding signal (z-score)” value was 1.05 in [1]; 0.95 in test [2]; 0.094 in test [3]; -0.01 in test [4]; -0.058 in test [5]; 4.54 in test [6]. In addition, the “glycan array binding signal (z-score)” value in test [7] is -0.156; in test [8], -0.086; in [9], -0.092; in test [10], 0.065; in [11], 0.335; in test [12], -0.518. Further, the “glycan array binding signal (z-score)” value in [13] is -0.21; in test [14], 0.775; in test [15], -0.241; in the test with Neu5Ac(a2-6)Gal, -0.04; in test [16], -0.2; in [17] it was -0.115. The “glycan array binding signal (z-score)” value is 0.009 in test [18]; -0.112 in test [19]; 0.356 in test [20]; -0.216 with Neu5Ac(a2-8)Neu5Ac; -0.235 in [21].
